Only a selection was taken, and hits are over-represented in it overall.
MARV entry inh – Marburg virus entry inhibition; 1.8% of 300,000 active; Marburg virus pseudotyped entry inhibition, cell reporter; Potency, µM (titrated, usually from 37.8 µM), for the others: top-dose activity change, negative = inhibition, actives largely listed as inhibitors; calls by dose curve; tested in HEK293 cells; also: potency is read from the fitted curve at half-maximal effect; % is scaled to controls: 0 for no effect and ±100 for the full control effect
CHX counter – affects cycloheximide protein synthesis inhibition readout, counter-screen | cell reporter, cycloheximide protein synthesis inhibition counterscreen | max response, % | 12% of 300,000 active | AID 2314; in the data active = max response mostly above about 13%, no sharp cut-off; inactive = mostly below about 14%; also: read at 38.3 µM for the half of the compounds with a filed dose; 0% is about no effect
Shiga toxin inh – blocks Shiga toxin action in Vero cells; Vero cells, Shiga toxin protein synthesis inhibition reporter; inhibition, % at 38.7 µM; 9.2% of 290,000 active; AID 2315; in the data active = inhibition mostly above about 28%, no sharp cut-off; inactive = mostly below about 43%; also: 0% is about no effect
Lassa entry inh – blocks Lassa virus binding to or entry into cells; Lassa virus pseudotype entry inhibition, cell reporter; 1.2% of 300,000 active; AID 540256; Potency, µM (top dose mostly 37.9 µM), for inactives: at the highest dose activity change, negative = inhibition, actives largely listed as inhibitors; calls by dose curve; tested in HEK293 cells; also: potency is read from the fitted curve at half-maximal effect; % is scaled to controls: 0 for no effect and ±100 for the full control effect; nearly all actives have a fitted effect of over 50% in size
AMA1-RON2 inh – inhibitors of Plasmodium falciparum AMA1-RON2 interaction. AlphaScreen AMA1-biotinylated RON2 peptide binding. AID 720542. Potency, µM (doses to about 58.2 µM), for the others: at the top dose activity change, negative = inhibition, most hits filed as inhibitors. 0.2% of 360,000 active; active = well fitted inhibition curve with a large enough effect; inconclusive = small, poorly fitted or top-dose-only effect; inactive = no such curve, though single readings can be large or run the other way;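 also: potency is read from the fitted curve at half-maximal effect; 0% = vehicle wells and -100% = peptide control; nearly all actives have a fitted effect of over 45% in size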
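AMA1 (3D7) with his tag at 25 nM final met compounds first, then biotinylated RON2 peptide at 25 nM; detection used donor plus acceptor beads, 10 µg/mL apiece, read by AlphaScreen after 30 min at room temperature.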
An asterisk follows results filed as active; ? = inconclusive; · = not tested or not shown; [ ] = remark or other dose.

SMILES	MARV entry inh	CHX counter	Shiga toxin inh	Lassa entry inh	AMA1-RON2 inh
O=[N+]([O-])c1cccc(/C=N/Nc2nc(NCc3ccccc3)nc(N3CCOCC3)n2)c1O	·	18	5	·	-82%
COc1ccc2occ(C(=O)c3cccs3)c2c1	18%	40*	96*	20%	17%
CSc1ccccc1OCc1cc(C(=O)NCCc2ccco2)no1	?	35*	59*	6%	4%
COc1ccc(C(=O)Nc2nc3ccccc3s2)cc1	·	8	22	·	3%
CC(C)(C)/C(O)=C/c1nc2ccccc2[nH]c1=O	13%	6	11	-3%	-3%
N=NC(=O)c1ccccc1Nc1c(O)[nH]c2ccccc12	?	·	·	6.3µM*	-1%
O=C(NCCCN1CCCC1=O)Nc1ccc(Cl)cc1Cl	·	16*	41	·	-10%
Nc1ccc(C(=O)OCC(=O)NC(=O)c2ccccc2)cc1[N+](=O)[O-]	?	·	·	-1%[46.1 µM]	14%
Cn1c(NCc2ccccc2O)nc2ccccc21	-14%[46.1 µM]	38*	37	24%	15%
CC(=O)Nc1ccc(NS(=O)(=O)c2c(C)nc3sccn3c2=O)cc1	·	·	·	6%[46.1 µM]	·
COc1cccc(C(=O)/C=C/Nc2ccc(S(=O)(=O)Nc3cc(OC)nc(OC)n3)cc2)c1	-1%[46.1 µM]	34*	69*	10%	0%
Cc1cccc(NC(=O)CSc2nnc(-c3ccccc3)n2N)c1	0%	12	12	18%	9%
ClC(=C\c1ccccc1)/C=N/N1CCN(c2ccccn2)CC1	-8%	33*	53*	-29%	-20%
C/C(=N\NC(=O)C1(C)CC1(Br)Br)c1cccc(NC(=O)c2ccc(C)o2)c1 (stereo not given)	?	28*	52*	?	-4%
Cc1ccccc1Nc1nnc(SCC2CCCCO2)s1 (stereo not given)	?	55*	15*	?	54%
O=C(CSCc1c(F)cccc1Cl)Nc1cccnc1	17%[46.1 µM]	0	1	24%	-7%
CC(CCc1ccccc1)NC(=O)c1cccs1 (stereo not given)	8%	-4	-2	-5%	16%
CC1(C(=O)NC2CCN(Cc3ccccc3)CC2)CCN1Cc1ccc2ccccc2c1 (stereo not given)	·	·	·	·	-6%
CCOC(=O)C1=CCN(S(=O)(=O)c2ccc(F)cc2)C1c1cccc(F)c1 (stereo not given)	·	·	·	·	6%
O=C(NC1CC1)c1ccc(C2SCC(=O)N2Cc2ccccc2)cc1 (stereo not given)	?	-1	14	-4%[46.1 µM]	-6%
O=C(NCCc1cccs1)c1cccs1	-17%[46.1 µM]	50*	91*	12%	-1%
CCOc1ccc(C(=O)Nc2ccc(-c3nc4ccccc4[nH]3)cc2)cc1[N+](=O)[O-]	3%	-3	-5	1%	-8%
CCSc1nc(NCCN(C)C)c2c3c(sc2n1)COC(C)(CC)C3 (stereo not given)	?	30*	-11	-28%	3%
CS(=O)(=O)c1ccc(Cl)c(C(=O)NC2CCSc3ccccc32)c1 (stereo not given)	16%[46.1 µM]	22*	37	-15%[46.1 µM]	12%
CCN(c1nc(N)c(C(=O)N=C(N)N)nc1Cl)C(C)C	14µM*	·	·	?	37%
SMILES	MARV entry inh	CHX counter	Shiga toxin inh	Lassa entry inh	AMA1-RON2 inh
CC1=NN(C(N)=S)C(=O)C1N=Nc1ccccc1C (stereo not given)	?	11	38	4%	29%
CC(=O)OCC(NC(=O)C(Cc1ccccc1)NC(=O)OC(C)(C)C)C1OC(n2cc(F)c(=O)[nH]c2=O)C(OC(C)=O)C1OC(C)=O (stereo not given)	·	-2	-9	·	·
O=C(Nc1cccc(Cl)c1)Nc1ccccc1C(=O)O	·	24*	47*	·	5%
Cc1csc(NC(=O)CSc2ccc(-c3ccccn3)nn2)n1	·	15	71	·	32µM*
CC(=Nc1ccccc1)C1=C(O)CSC1=O	7%	32*	49	3%	32%
O=C(O)CCCC(=O)Nc1ccc(OCc2nc3ccccc3s2)cc1	?	50*	98*	?	21%
Cc1occc1C(=O)N/N=C/c1ccc(N(C)C)cc1	?	22*	35	?	-11%
O=C(/C=C1\NCC2c3ccccc3CCN2C1=O)c1ccccc1 (stereo not given)	?	6	-17	?	1%
CCOc1ccc(C(=O)Nc2ccc3c(c2)OCCO3)cc1Br	·	·	·	2%[46.1 µM]	·
CC(=O)Nc1ccc(NC(=O)CSc2nccn2Cc2ccccc2)cc1	2%	9	5	2%	20%
CN(C)c1ccc(-c2c(C3C4C=CCCC4(C)C(=O)N3Cc3ccccc3)ccc3ccccc23)cc1 (stereo not given)	·	14	13	·	·
CCOc1ccc(NC(=O)N[C@@H](Cc2ccccc2)C(=O)O)cc1	1%[46.1 µM]	7	11	11%	10%
Cc1ccc(NC(=O)N(Cc2ccco2)C(C)c2ccco2)cc1C (stereo not given)	-2%	10*	-14	-28%	-6%
COc1ccc(-c2nc(-c3cccc(C)c3)no2)cc1OC	?	25*	60*	17%	8%
COc1ccccc1Nc1nc(-c2sc(NC(=O)c3ccco3)nc2C)cs1	·	-2	12	·	-11%
CNc1ccc(/C=C(\C#N)C(=O)Nc2ccccn2)cc1[N+](=O)[O-]	-7%[46.1 µM]	-4	-6	?	-15%
O=C(N/N=C/c1c(Cl)[nH]c2ccccc12)c1ccc2c(c1)OCCO2	?	55*	60*	?	25%
O=C(Cn1ccn(-c2ccc(F)c(F)c2)c(=O)c1=O)c1ccc(F)cc1	·	·	·	4%[46.1 µM]	·
Fc1cccc(NC(=S)NNc2c3ccccc3nc3ccccc23)c1	-28%[46.1 µM]	8	17	?	?
O=C(CSc1ccc(F)cc1)NC1CCCCC1	·	36*	71*	·	1%
CCN1/C(=N\N)c2cccc3cccc1c23	·	-6	-5	·	?
O=C(CSc1nnc(-c2ccccc2Cl)n1Cc1ccco1)Nc1ccc2c(c1)OCCO2	?	13*	4	-24%	-8%
Cc1cccc(NC(=O)c2cc(-c3ccco3)nc3ccccc23)n1	0%	16*	95*	6%	?
O=C(COC(=O)c1ccc(-c2ccc([N+](=O)[O-])cc2)o1)NC(=O)NC1CCCCC1	6%	1	2	11%	-6%
CCN(CC)c1ccc(/C=N/Nc2nc(C)cc(C)n2)cc1	10µM*	20	35	?	30%
SMILES	MARV entry inh	CHX counter	Shiga toxin inh	Lassa entry inh	AMA1-RON2 inh
COc1ccc(-c2noc(Cn3cc(S(=O)(=O)N4CCCC4)ccc3=O)n2)cc1	?	·	·	13%	9%[11.6 µM]
CCc1ccc(NC(=O)c2ccc(F)c(S(=O)(=O)NCC3COc4ccccc4O3)c2)cc1 (stereo not given)	12µM*	-1	-6	16µM*	-7%
Cn1c(-c2ccc(CN3CCCCC3)o2)nc2ccccc21	-6%	26*	84*	?	-4%
COc1cccc(C=Nc2ccc3c(c2)OCCO3)c1O	-23%	75*	107*	10%	10%
COc1ccc(/C=C/C(=O)N2CCNC(=O)C2)c(OC)c1	·	14*	27	·	3%
Cc1nc2cc(NC(=O)Nc3ccc(Br)cc3)ccc2o1	?	47*	99*	?	2%
COc1ccc(S(=O)(=O)N2CCCCC2)cc1NC(=O)CCCOc1ccc(C)cc1	?	·	·	-29%	-9%
Cc1ccc(C(=O)NC(O)C(Cl)Cl)cc1 (stereo not given)	5%	-5	-6	12%	22%
Cc1ccccc1OC(C)C(=O)Nc1ccc(S(=O)(=O)Nc2nccs2)cc1 (stereo not given)	-1%[46.1 µM]	-5	14	?	24%
CCCN(CCC)CCNC(=O)c1sc2nc3n(c(=O)c2c1C)CCCCC3	·	·	·	-16%[46.1 µM]	·
CC(C)CN1C(=O)c2ccc(C(=O)Nc3ccccc3C(=O)O)cc2C1=O	?	55*	71*	?	-7%
